# Source: PubChem BioAssay (National Center for Advancing Translational Sciences (NCATS))
# Only some compounds are listed: those with a hit (about 2.3% of all), similar ones and a draw of the others.
# Rango release inh = inhibition of RanGTP-driven Rango-importin beta dissociation | Potency, µM (highest dose often 46.1 µM) | Biochemical FRET Rango-importin beta, RanGTP-induced dissociation | O95149+P62826 | hit rate 0.071% among 340,000; calls by dose curve; note: nearly all actives have a fitted effect of over 45% in size
#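 Rango FRET biosensor (snurportin-1 IBB flanked by N-terminal EYFP and C-terminal CFP10) at 0.1 uM, with 0.25 uM importin beta in PBS, 1mM DTT, 0.02% Tween-20, 0.1% BSA. 0.6 uM Ran, 2mM GTP and 0.2 uM RCC1 were then added for 45 min at room temperature. Inhibition read as loss of FRET rise.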
# A549 viability = counter-screen for Nrf2 inhibitors: cytotoxicity in A549 cells | A549 ARE-Fluc cells, CellTiter-Fluor viability, 18-24 h | Potency, µM (titrated, usually from 46 µM), actives largely listed as inhibitors | hit rate 0.16% among 390,000
#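 A549 ARE-Fluc cells in 5% FBS OPTI-MEM, 5000 cells/well, rested 2 h then exposed to compounds in concentration-response for 18-24 h at 37 °C. Viability by CellTiter-Fluor fluorescence (Ex 405/Em 525) after 30 min; luciferase luminescence (BugLite, 15 min, RT) read afterwards.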
# Nrf2 ARE act = Nrf2 pathway activation; AID 624171; hit rate 0.31% among 410,000; Potency, µM (highest dose often 46.1 µM), usual class: activators; AREc32 ARE-luciferase reporter (MCF7-derived line), luminescence, 24 h; note: nearly all actives have a fitted effect of over 65% in size
#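 AREc32_Fluc, 1000 cells/well, OPTI-MEM + 5% FBS, o/n 37 deg C 5% CO2; 23 nL cpd by pin tool, 24 hr; Steady-Glo 30 min RT, luminescence.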
# Nrf2 inh = blocks Nrf2 signaling; A549 ARE-Fluc reporter, luciferase luminescence, 18-24 h; Potency, µM (titrated, usually from 46 µM), actives largely listed as inhibitors; AID 504444; hit rate 2.1% among 360,000; note: nearly all actives have a fitted effect of over 60% in size
#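 Cells were seeded and rested 2 h, then exposed to compounds for 18-24 h. CellTiter-Fluor was read first as a viability measure. BugLite was added 15 min before the final luminescent read of ARE-luciferase activity in A549 cells.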
# Rango-impB inh = prevents formation of the Rango-importin beta complex. Q14974. Rango CFP/YFP FRET sensor + importin beta, 45 min. Potency, µM (titrated, usually from 92.2 µM). hit rate 0.031% among 340,000. AID 540263; calls by dose curve; note: nearly all actives have a fitted effect of over 15% in size
# Target sequence (Q14974 whole entry, looked up): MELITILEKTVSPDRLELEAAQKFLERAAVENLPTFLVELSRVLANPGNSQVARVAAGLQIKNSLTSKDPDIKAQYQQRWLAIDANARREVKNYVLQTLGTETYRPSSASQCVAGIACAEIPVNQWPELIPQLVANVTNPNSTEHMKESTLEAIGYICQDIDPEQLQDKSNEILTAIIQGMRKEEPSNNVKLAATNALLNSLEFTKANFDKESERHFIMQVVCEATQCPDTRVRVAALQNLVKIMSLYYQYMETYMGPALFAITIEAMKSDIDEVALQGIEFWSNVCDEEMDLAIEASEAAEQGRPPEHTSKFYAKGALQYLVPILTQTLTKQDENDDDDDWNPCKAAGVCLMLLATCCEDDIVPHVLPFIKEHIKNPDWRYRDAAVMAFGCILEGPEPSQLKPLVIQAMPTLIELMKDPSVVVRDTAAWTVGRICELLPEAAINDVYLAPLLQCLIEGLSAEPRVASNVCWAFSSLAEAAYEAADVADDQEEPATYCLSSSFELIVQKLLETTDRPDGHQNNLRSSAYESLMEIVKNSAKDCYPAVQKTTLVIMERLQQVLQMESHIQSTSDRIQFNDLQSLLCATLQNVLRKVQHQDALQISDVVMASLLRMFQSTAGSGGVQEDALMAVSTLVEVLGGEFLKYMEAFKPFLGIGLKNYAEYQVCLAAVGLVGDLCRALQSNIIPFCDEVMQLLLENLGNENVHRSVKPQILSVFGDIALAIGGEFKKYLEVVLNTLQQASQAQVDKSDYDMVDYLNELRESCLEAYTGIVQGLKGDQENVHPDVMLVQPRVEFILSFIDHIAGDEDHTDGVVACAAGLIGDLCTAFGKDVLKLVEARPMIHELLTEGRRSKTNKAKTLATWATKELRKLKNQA
#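 FRET biosensor Rango (snurportin 1 IBB between N-terminal EYFP and C-terminal Cerulean), 50 nM in PBS/1 mM DTT/0.02% Tween-20/0.1% BSA, preincubated 5 min RT with compound; 0.125 microM importin beta added, 45 min RT, CFP/YFP FRET ratio read.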
# Numbers stand for hits; n = inactive; u = inconclusive; x = no result given; ! = a repeat was not active; [ ] = remark or other dose. Unless noted, calls come from the whole dose curve; as a rule, active = well fitted curve in the direction sought with a large enough effect; inconclusive = small, poorly fitted or top-dose-only effect, or another doubt; inactive = no such curve, though single readings can be large; an effect the other way counts as inactive or inconclusive.
SMILES,Rango release inh,A549 viability,Nrf2 ARE act,Nrf2 inh,Rango-impB inh
Clc1ccc2c(c1)C1OCCC1C(c1ccco1)N2 (centres undefined),n,n,5.6µM,n,u
C#CC1(N2CCCCC2)CCCCC1,x,x,n,x,x
CCCCc1ccc(-n2nc3cc(C)c(NC(=O)c4ccc(C#N)cc4F)cc3n2)cc1,x,n,n,n,x
COc1cc(C2Nc3cccc4cccc(c34)N2)ccc1O,n,n,n,n,n
CC(C)c1nnc(NC(=O)c2c(O)c3cccc4c3n(c2=O)CCC4)s1,n,u,n,16µM,n
COC(=O)c1ccc(C[n+]2ccccc2)cc1,n,n,n,n,n
COc1ccc(-n2nnnc2S(=O)(=O)CC(=O)N2CCCCC2)cc1,n,u,n,26µM,n
COc1ccc(NC(=O)CSc2ncc(-c3ccc(F)cc3)n2Cc2ccco2)cc1,n,n,n,15.8µM,n
COc1ccc(C2=CC(c3ccc(F)cc3)n3nnnc3N2)cc1 (centres undefined),u,n,n,n,u
Cc1cc(N2CCN(C(=O)/C=C/C(=O)O)CC2)c2ccccc2n1,n,u,n,n,n
CC(CNC(=O)CN1C(=O)COc2ccc(S(=O)(=O)N3CCCCCC3)cc21)c1ccccc1 (centres undefined),x,n,n,n,x
COc1ccc(OC)c(NC(=O)Cn2c(=O)cc(C)c3c(C)nn(-c4cccc(Cl)c4C)c32)c1,x,u,n,21µM,x
COc1ccc(C2=NN(C(=O)c3cccs3)C(c3ccccc3O)C2)cc1 (centres undefined),n,u,n,23µM,n
CC(C)(C)c1ccc(OCCNC(=S)Nc2ccccc2)cc1,n,u,n,16µM,n
O=C(Nc1scc(-c2ccccc2)c1C(=O)O)c1ccccc1F,n,n,n[9.22 µM],n,n
CCOC(=O)c1c(C)nc2sc3c(=O)n(-c4ccc(C(C)=O)cc4)nnc3c2c1-c1ccc(OC)cc1,n,n,n,15µM,u
CCCCSc1nnc2n(-c3cccc(C)c3)c(=O)c3c4c(sc3n12)CCCC4,x,n,n,n,x
Cc1ccc(/C=C/C(=O)c2cc(Br)ccc2OC(=O)c2ccco2)cc1,n,n,n,n,n
Clc1ccc(-c2csc(N/N=C/c3ccco3)n2)cc1,n,u,8.9µM,u,n
Cc1ccc(-c2c(CN3CCN(c4cc(Cl)ccc4C)CC3)csc2C)cc1,x,n,n,u,x
COc1ccc(S(=O)(=O)N2CCOC2CNC(=O)C(=O)NCCc2c[nH]c3ccccc23)cc1 (centres undefined),n,n,n,7.3µM,n
Cn1c(/C=C/c2ccccc2)nc2ccccc2c1=O,n,n,11µM,u,u
CCC(C(=O)NCCc1ccc(C)cc1)n1nc(C)c2c(C)n(-c3ccccc3)nc2c1=O (centres undefined),n,n,n,16µM,n
CC(CNC(=O)c1cc(COc2ccc3ncccc3c2)on1)c1ccccc1 (centres undefined),n,n,n,14.6µM,n
CN(C)c1ccc(C=c2c3ccccc3n3c2c2ccccc2[n+]3C)cc1,n,u,n,8.2µM,n
SMILES,Rango release inh,A549 viability,Nrf2 ARE act,Nrf2 inh,Rango-impB inh
O=C(Nc1ccccc1)Nc1cnccn1,n,n,n,n,n
CCC(C)Nc1ccc(NC(C)CC)cc1 (centres undefined),n,0.15µM,n,0.073µM,u
Cc1ccc(S(=O)(=O)SC/C=C/CSS(=O)(=O)c2ccc(C)cc2)cc1,n,n,n,12µM,n
CCCC1=Nc2cc(C(=O)NCCCOCC)ccc2Sc2ccccc21,n,u,n,n,n
O=C(Nc1cccc(Cl)c1)c1cc2c(=O)[nH]c3ccccc3c2s1,x,n,n,u,x
O=C(COc1ccc(Cl)cc1)Nc1cccc(S(=O)(=O)NC2=NCCCCC2)c1,n,n,n,25.9µM,n
C[C@@H](NC(=O)c1[nH]cnc1C(=O)Nc1ccccc1)c1ccccc1,n,n,n,23µM,n
COc1ccc(Cl)cc1C(=O)Nc1cccnc1Cl,n,n,n,n,n
O=C(CSc1nnc2ccc3ccccc3n12)c1ccc(F)cc1,x,n,13µM,u,x
COC(=O)c1sccc1S(=O)(=O)N(CC(=O)NCc1ccc(C)cc1)c1ccc(C)cc1,x,n,n,u,x
CC[n+]1c(/C=C(\C)SC)sc2ccccc21,n,n,n,20.6µM,n
O=C(Nc1cccc2nsnc12)c1ccc2c(c1)OCO2,u,n,n,u,u
COc1ccc(Cl)cc1-c1nc(-c2ccc(NC(=O)c3ccncc3)cc2)no1,n,n,n,n,n
COc1ccc(OC)c(NC(=O)C(C)OC(=O)c2cc3ccccc3[nH]2)c1 (centres undefined),n,n,n,18.4µM,n
Cn1c(=O)c2[nH]c(C3CCCC3)nc2n(C)c1=O,n,n,n,6.51µM,n
O=C(COC(=O)c1cc(=O)[nH]c2ccccc12)Nc1ccccc1F,n,n,n,u,n
COc1ccc(NC(=O)c2ccc(-c3csc(C)n3)cc2)cc1,n,n,n,21µM,n
CCCOc1cccc(-c2cc(-c3n[nH]c(=S)n3CC)c3ccccc3n2)c1,n,u,n,13µM,n
CCc1ccc(NC(=O)C2=CC(c3cccs3)=NS(=O)(=O)N2C)cc1,n,n,n,16µM!,n
COc1ccccc1NS(=O)(=O)c1cc(NC(=O)Nc2cccc(C)c2)ccc1N1CCCCC1,n,n,n,n,n
COCCN(C(=O)COC(=O)/C=C/c1nc2ccccc2s1)c1c(N)n(Cc2ccccc2)c(=O)[nH]c1=O,n,n,u,u,n
COC(=O)c1ccc(-c2ccc([C@H]3[C@H]4C=CC[C@@H](C)[C@@H]4C(=O)N3Cc3ccccc3)c(F)c2)cc1,n,n,n,23µM,n
CC(C)(C)c1cnnn1-c1ccc(/C=N/Nc2ccc([N+](=O)[O-])cc2)cc1,u,16.4µM,n,u,u
COc1ccc(C(=O)N(Cc2ccccc2)Cc2ccc(OC)c(COc3ccc(NC(C)=O)cc3)c2)cc1,x,n,x,u,x
O=[S+]([O-])(c1c(F)cccc1F)N1CCN([S+](=O)([O-])c2c(F)c(F)c(F)c(F)c2F)CC1,x,n,x,n,x
SMILES,Rango release inh,A549 viability,Nrf2 ARE act,Nrf2 inh,Rango-impB inh
O=C(Nc1ccc(NC(=O)c2ccco2)nc1)c1ccco1,n,n,n,u,n
CCOc1cc(NC(=O)c2ccco2)c(OCC)cc1NC(=O)c1cc(OC)c(OC)c(OC)c1,u,n,n,18.4µM,n
CC(C)OC(=O)c1cccc2c1C(=O)c1ccccc1-2,n,n,11µM,n,n
COc1ccc(CCNC(=O)c2ccc(N(C)S(=O)(=O)c3ccc(C)cc3)cc2)cc1OC,n,n,n,u,n
Oc1ccc(N=Cc2ccc(OCc3ccccc3)cc2)cc1,n,u,14µM,u,n
Cc1ccc(-n2nc3c(=O)n(C(C)C(=O)NCc4ccc(Cl)cc4)nc(C)c3c2C)cc1 (centres undefined),n,n,n,10µM,n
O=C(CNC(=O)c1ccccc1F)OCCOc1cccc(Cl)c1,n,n,n,n,n
COc1ccc(C(=O)Nc2ccc3oc(-c4cccnc4)nc3c2)cc1OC,n,n,n,13µM,n
